Experimental findings from PubChem BioAssay are described below.

The nature of experiment [1]: rapamycin-like changes in RPL19A-GFP expression – cell-based, S. cerevisiae, multiplex flow cytometry, primary screen (AID 1862; in the data active means percent of DMSO control GFP below about 86%;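 further: lower values mimic rapamycin by blocking the RPL19A rise seen in DMSO cells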). The note with it: S. cerevisiae RPL19A-GFP strain, flow cytometry fluorescence, 3 h; at 10 µM; stronger effect = lower value.
The nature of experiment [2]: TOR pathway GLN3 branch reporter MEP2-GFP changes – S. cerevisiae, multiplex flow cytometry, primary screen (AID 1867;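 active means GFP response, as percent of the DMSO control, above the screen-wide mean plus 3 SD, about 139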;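 further: median GFP channel fluorescence of barcode-gated MEP2-GFP cells measured by flow cytometry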). Conditions: S. cerevisiae MEP2-GFP strain, 3 h, at 10 µM, stronger effect = higher value, 100% means same as DMSO wells.
Experiment [3] is described as follows: TOR pathway RTG branch CIT2 reporter changes – S. cerevisiae, GFP fusion, multiplex flow cytometry, primary screen (AID 1870;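 active means percent response above a set limit, the screen-wide mean plus 3 SD, cut at about 130% in these data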;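 further: barcoded CIT2-GFP strain pooled with four other GFP strains with rapamycin as positive control; median GFP fluorescence per well over plate mean of DMSO wells so 100% = DMSO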). The note with it: S. cerevisiae CIT2-GFP expression, 3 h, at 10 µM, stronger effect = higher value.
Experiment [4] can be described thus: TOR pathway LAP4-GFP level changes – S. cerevisiae, multiplex flow cytometry, primary screen (AID 1873;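 active means GFP signal, as percent of the solvent control, above the screen mean plus 3 SD, about 149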). Conditions: S. cerevisiae LAP4-GFP expression, 3 h, at 10 µM, stronger effect = higher value.
The nature of experiment [5]: yeast AGP1-GFP level changes, GLN3 branch – cell-based, multiplex flow cytometry, S. cerevisiae, primary screen (AID 1887;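 active means GFP signal above the screen-wide mean plus 3 SD, that is over about 124.5% of the solvent control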;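 further: AGP1-GFP fusion strain of S. cerevisiae within a five-strain barcoded multiplex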). Conditions: 3 h, at 10 µM, stronger effect = higher value.
Experiment [6] in a line: reduced mouse 2C T cell binding to pMHC/ICAM-1 vesicles – MLPCN validation set, flow cytometry, LFA-1/ICAM-1 modulator project, pilot screen (AID 2523;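 active means response below a set limit, under 55% cells CD8-positive and vesicle-bound, and CD8 cells' 90th-percentile brightness under 279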;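 on vesicle binding response: mean PE anti-B7-1 fluorescence of CD8+ cells relative to row control; 100% = QL9-loaded vesicles with DMSO vehicle in the same plate row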). The note with it: 2C mouse CD8+ T cells, at 7 µM, stronger effect = lower value; double positive events: measured here: CD8+/vesicle+ event percentage.
In experiment [7] the target is Integrin beta-1 (Homo sapiens) + Integrin alpha-4 (Homo sapiens) (UniProt P13612+P05556). Put plainly: alpha4beta1 integrin LIBS antibody binding reduction – U937 cells, HUTS-21 mAb, flow cytometry, validation set, VLA-4 allosteric modulator project, pilot screen (AID 2674;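 active means inhibition above 50%, about 3 SD of the validation set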;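 further: antibody binding induced by the VLA-4 ligand LDV present at three times its Kd; 0% = LDV ligand with antibody and no compound and 100% = antibody without LDV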). Conditions: HUTS-21 LIBS mAb binding, at 6.7 µM, stronger effect = higher value, binding induced by LDV ligand.

Experiment [8] deals with Beta-adrenergic receptor kinase 1 (Homo sapiens) (UniProt P25098). In words: GRK2 binders displacing RNA aptamer, biochemical, validation, human GRK2, bead flow cytometry (AID 488806;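 active means aptamer binding inhibition above 30%, about 3 SD of noise from non-fluorescent compounds; inactive means inhibition at or below 30%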). The note with it: bead-bound GRK2, FAM-aptamer displacement, at 10 µM, stronger effect = higher value.
Experiment [9] concerns the target Beta-2 adrenergic receptor (Homo sapiens) (UniProt P07550). Put plainly: agonist-induced loss of surface beta2AR – cell-based, FAP fluorogen, flow cytometry, validation set, pilot screen (AID 504459;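 active means percent response above 42, roughly 3 SD of non-fluorescent test compounds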;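 further: agonist-driven loss of surface beta2AR via internalization measured by FAP dye flow cytometry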). Conditions: Am2.2-beta2AR cells, at 10 µM, stronger effect = higher value.
Experiment [10] deals with AP-2 complex subunit beta (Homo sapiens) (UniProt P63010). In words: beta-arrestin/AP2 interaction blockers – biochemical, validation set, GST-AP2 beads, flow cytometry, pilot screen (AID 504541).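 Further: AP2 carries R879A mutation and is captured from E. coli lysate; bead-bound FITC arrestin peptide fluorescence measuring arrestin peptide binding to AP2; 0% = DMSO wells and 100% = excess unlabeled arrestin peptide control.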 The note with it: FITC arrestin peptide, at 10 µM, stronger effect = higher value, AP2 beta2 appendage fragment, R879A mutant.
Experiment [11] is described as follows: cytosolic pH regulators acting via V-ATPase – S. cerevisiae, pHLuorin, HTS validation (AID 504600; in the data active means response above about 15%;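 further: plate controls were DMSO for no effect and reference compound for full effect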). The note with it: V-ATPase proton transport, at 10 µM, stronger effect = higher value.
For experiment [12], the system named is anti-desmoglein-3 scFv antibody binding to human DSG3. In words: blockers of pathogenic pemphigus antibody–desmoglein-3 binding – biochemical, validation compound set, bead-based, flow cytometry, pilot screen (AID 588368;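 active means binding below the plate cutoff, the plate median minus 3 SD, with a reading above zero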;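 further: signal is the median channel fluorescence of bead-bound GFP antibody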). Conditions: Protein G beads, DSG3-Fc, scFv-GFP binding, at 10 µM, stronger effect = lower value.
Experiment [13] can be described thus: Nile Red efflux blockade in pump-expressing yeast – validation compound set, multiplex, phenotypic, pilot screen (AID 588506;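 active means efflux inhibition above 0.42, the validation set average plus 4 SD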;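 further: Nile Red retained in cells so higher fluorescence means more efflux inhibition; 0 = negative control wells and 1 = enniatin B 25 µM full block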). The note with it: S. cerevisiae pump-expressing triplex, Nile Red efflux flow cytometry; at 10 µM; stronger effect = higher value; the pumps come from Candida albicans.
Experiment [14] concerns the target ATP-binding cassette sub-family B member 6 (Homo sapiens) (UniProt Q9NP58). Put plainly: blockers of ABCB6-driven porphyrin uptake – K562-ABCB6 cells, flow cytometry, validation set, pilot screen (AID 588550;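 active means inhibition above the screen-wide mean plus 3 SD, about 51%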;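 further: 0% = DMSO wells and 100% = benzethonium chloride 70 µM positive control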). The note with it: K562-ABCB6 porphyrin accumulation, 1 h, at 10 µM, stronger effect = higher value.
Experiment [15] can be described thus: AML differentiation inducers, ER-HoxA9 marrow cells – cell-based, GFP/MAC1 double positive, flow cytometry, validation set, primary screen (AID 588685;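 active means differentiation response of at least 50%, scaled between solvent and reference control, from cells with both markers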;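 further: compound exposure lasts four days before antibody staining and flow analysis; 0% = DMSO wells and 100% = 5 µM fulvestrant positive control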). The note with it: stronger effect = higher value, normalized: vehicle 0, fulvestrant 100.
A short description of experiment [16]: calorie-restriction mimetic ROS inhibitors, yeast – validation compound set, pilot screen (AID 2706;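 active means superoxide response below 65% of plate, a cut near 3 SD across the whole screen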;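 further: yeast exposed to compound for one week at 30 degrees C before staining; 100% = mean of all compound wells on the same plate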). Conditions: S. cerevisiae aging, superoxide DHE fluorescence; at 10 µM, stronger effect = lower value.

Inconclusive results are not listed. The source made the active and inactive calls.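 How the source made its calls, unless noted: active means inhibition above 54%, about 3 SD of non-fluorescent compounds; inactive means the rest.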

Sequence of ATP-binding cassette sub-family B member 6 (Homo sapiens) (Q9NP58 whole entry, looked up): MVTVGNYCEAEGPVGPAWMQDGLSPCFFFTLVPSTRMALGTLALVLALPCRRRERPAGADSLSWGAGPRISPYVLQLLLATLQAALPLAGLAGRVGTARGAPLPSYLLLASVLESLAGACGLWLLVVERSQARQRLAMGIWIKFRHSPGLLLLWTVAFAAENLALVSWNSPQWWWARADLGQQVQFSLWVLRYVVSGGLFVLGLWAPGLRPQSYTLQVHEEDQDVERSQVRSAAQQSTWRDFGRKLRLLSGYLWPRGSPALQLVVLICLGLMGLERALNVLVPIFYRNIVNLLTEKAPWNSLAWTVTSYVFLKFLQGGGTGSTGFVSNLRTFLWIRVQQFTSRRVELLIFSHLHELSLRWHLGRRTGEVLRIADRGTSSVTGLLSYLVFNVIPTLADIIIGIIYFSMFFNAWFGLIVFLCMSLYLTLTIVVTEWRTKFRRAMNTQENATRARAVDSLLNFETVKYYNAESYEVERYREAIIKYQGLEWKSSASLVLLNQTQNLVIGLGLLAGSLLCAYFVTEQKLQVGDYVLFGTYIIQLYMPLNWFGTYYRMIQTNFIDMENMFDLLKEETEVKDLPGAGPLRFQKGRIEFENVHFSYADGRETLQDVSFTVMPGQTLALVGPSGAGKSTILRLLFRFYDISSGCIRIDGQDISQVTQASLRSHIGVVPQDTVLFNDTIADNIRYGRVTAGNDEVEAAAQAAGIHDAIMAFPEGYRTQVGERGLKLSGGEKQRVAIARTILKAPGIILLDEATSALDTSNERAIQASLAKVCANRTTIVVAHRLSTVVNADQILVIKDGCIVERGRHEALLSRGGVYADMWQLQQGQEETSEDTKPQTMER
Sequence of Beta-adrenergic receptor kinase 1 (Homo sapiens) (P25098 whole entry, looked up): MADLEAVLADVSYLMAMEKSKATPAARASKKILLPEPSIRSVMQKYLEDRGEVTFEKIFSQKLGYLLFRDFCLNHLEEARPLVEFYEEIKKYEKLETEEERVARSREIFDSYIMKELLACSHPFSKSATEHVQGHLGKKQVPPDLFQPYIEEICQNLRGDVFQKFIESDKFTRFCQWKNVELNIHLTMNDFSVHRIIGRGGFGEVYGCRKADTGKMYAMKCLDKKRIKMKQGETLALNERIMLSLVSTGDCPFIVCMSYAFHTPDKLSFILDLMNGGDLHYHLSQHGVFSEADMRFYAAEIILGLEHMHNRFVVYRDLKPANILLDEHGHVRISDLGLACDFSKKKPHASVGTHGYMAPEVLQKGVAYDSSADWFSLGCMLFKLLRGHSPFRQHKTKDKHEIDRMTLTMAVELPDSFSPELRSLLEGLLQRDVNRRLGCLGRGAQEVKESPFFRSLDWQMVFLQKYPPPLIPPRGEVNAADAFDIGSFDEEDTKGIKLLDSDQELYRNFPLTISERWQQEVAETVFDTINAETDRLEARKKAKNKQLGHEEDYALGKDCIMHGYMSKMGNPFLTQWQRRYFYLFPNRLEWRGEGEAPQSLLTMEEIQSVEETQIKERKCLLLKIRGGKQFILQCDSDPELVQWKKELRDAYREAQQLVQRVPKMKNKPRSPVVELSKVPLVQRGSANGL
Sequence of Integrin beta-1 (Homo sapiens) + Integrin alpha-4 (Homo sapiens) (P05556 whole entry, looked up): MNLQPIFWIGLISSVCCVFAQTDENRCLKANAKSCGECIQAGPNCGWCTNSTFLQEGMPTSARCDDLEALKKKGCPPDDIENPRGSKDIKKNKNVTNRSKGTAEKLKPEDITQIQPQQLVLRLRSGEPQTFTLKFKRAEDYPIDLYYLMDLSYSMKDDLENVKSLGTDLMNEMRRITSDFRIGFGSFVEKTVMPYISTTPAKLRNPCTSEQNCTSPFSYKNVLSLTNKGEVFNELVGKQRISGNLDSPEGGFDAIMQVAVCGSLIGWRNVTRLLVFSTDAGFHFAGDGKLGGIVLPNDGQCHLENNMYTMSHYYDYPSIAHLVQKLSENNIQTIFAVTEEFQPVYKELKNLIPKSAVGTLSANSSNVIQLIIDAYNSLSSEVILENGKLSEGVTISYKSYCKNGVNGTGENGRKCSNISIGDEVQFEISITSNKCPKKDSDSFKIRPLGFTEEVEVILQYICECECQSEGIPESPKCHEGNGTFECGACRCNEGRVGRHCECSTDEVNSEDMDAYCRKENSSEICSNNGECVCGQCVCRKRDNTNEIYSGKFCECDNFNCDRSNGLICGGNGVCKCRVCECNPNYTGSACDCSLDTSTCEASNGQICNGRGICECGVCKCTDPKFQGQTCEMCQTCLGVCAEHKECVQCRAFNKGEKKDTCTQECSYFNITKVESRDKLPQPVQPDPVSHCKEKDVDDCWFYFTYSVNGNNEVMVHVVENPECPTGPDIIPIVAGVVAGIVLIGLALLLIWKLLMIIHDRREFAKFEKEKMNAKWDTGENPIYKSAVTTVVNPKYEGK
Sequence of Integrin beta-1 (Homo sapiens) + Integrin alpha-4 (Homo sapiens) (P13612 whole entry, looked up): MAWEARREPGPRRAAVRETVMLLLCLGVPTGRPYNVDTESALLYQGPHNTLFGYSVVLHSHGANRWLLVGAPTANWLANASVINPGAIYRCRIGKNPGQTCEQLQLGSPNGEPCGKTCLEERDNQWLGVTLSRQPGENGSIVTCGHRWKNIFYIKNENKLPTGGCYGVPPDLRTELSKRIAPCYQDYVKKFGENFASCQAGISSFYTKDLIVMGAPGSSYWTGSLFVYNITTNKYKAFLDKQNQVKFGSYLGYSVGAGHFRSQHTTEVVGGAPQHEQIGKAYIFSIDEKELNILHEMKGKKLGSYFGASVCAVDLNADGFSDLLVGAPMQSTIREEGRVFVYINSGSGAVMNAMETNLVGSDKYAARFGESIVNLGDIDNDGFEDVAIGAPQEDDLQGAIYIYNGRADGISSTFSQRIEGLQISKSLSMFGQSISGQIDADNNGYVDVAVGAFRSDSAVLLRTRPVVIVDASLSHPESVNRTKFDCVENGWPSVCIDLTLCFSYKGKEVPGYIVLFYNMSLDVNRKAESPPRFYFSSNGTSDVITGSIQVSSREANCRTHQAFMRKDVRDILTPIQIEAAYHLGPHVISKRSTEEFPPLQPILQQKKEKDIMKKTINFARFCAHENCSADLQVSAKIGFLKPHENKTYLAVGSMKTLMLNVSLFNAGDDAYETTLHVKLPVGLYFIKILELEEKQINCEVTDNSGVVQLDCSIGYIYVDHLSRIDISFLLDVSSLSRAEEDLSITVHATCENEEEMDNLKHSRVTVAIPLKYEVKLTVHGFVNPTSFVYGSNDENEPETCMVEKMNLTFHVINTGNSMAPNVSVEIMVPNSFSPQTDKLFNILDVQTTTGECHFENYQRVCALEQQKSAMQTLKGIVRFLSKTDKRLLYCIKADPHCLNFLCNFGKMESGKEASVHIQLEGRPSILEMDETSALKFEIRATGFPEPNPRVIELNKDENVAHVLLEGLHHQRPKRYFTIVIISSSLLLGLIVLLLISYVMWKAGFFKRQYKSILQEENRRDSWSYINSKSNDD
Sequence of Beta-2 adrenergic receptor (Homo sapiens) (P07550 whole entry, looked up): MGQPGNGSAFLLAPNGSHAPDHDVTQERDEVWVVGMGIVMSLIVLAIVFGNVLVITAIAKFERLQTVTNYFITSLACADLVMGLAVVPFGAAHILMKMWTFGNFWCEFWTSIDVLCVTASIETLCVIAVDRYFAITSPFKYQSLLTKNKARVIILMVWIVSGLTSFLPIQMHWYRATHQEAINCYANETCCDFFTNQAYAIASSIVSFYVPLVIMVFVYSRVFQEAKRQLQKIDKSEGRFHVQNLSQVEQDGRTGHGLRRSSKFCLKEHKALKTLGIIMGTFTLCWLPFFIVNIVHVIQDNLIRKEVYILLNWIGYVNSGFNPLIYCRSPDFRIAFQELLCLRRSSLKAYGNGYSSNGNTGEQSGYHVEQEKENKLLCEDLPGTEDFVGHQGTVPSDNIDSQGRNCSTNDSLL
Sequence of AP-2 complex subunit beta (Homo sapiens) (P63010 whole entry, looked up, the tested form may be a part, one chain of several): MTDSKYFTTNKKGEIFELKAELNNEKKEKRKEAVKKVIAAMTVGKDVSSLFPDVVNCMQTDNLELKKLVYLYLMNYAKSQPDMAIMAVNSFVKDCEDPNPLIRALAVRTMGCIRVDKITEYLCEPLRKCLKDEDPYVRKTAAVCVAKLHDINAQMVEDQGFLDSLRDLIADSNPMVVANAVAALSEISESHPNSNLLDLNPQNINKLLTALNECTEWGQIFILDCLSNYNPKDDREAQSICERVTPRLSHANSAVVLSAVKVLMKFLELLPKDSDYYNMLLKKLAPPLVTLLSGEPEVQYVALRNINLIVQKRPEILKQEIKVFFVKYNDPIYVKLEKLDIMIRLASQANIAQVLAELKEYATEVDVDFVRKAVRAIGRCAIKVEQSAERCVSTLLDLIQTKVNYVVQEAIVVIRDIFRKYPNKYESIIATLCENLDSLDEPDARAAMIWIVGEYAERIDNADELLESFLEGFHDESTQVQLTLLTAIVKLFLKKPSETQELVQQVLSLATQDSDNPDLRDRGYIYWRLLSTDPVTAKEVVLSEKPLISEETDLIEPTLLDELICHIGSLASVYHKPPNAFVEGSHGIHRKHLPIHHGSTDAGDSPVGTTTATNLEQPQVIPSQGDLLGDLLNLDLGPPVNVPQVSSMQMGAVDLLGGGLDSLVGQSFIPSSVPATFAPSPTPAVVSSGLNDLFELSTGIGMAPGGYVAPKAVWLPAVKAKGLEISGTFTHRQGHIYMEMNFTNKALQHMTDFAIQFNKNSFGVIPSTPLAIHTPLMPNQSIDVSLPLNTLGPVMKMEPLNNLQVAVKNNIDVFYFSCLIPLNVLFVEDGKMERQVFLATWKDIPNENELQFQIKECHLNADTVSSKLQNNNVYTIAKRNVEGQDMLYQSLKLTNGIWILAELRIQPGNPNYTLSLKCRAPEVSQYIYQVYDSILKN

For the compound `CN(C)CCOC(C)(c1ccccc1)c1ccccn1` (stereo not given), in experiment [1], the percent of DMSO control GFP is 100% (inactive). In addition, the GFP response vs DMSO in experiment [2] is 104% (inactive); in experiment [4] it was 83.5% (inactive). In addition, the percent response of DMSO control in experiment [3] is 93.1% (inactive). Also, in experiment [5], the GFP response, % of DMSO was 93.7% (inactive). This compound also showed a double positive events in experiment [6] of 63.3%. Further, the vesicle binding response in experiment [6] was 129% (inactive). Besides, the inhibition in experiment [7] is -1.49% (inactive); in experiment [10] it was 13.9% (inactive); in experiment [14] it was 6% (inactive). Moreover, the aptamer binding inhibition in [8] is 2% (inactive). The response in experiment [9] was 2.25% (inactive); in [11] it was -1.19% (inactive). For the same compound, in experiment [12], the binding (% of control) is 106% (inactive). Moreover, in [13], the efflux inhibition (fraction of control) is 0.74 (active). Also, the differentiation response in [15] is 13.9% (inactive).
As to `CCOC(=O)c1cccc(C(=O)OCC)n1`, the percent of DMSO control GFP in [1] is 102% (inactive). For the same compound, the figures for the GFP response vs DMSO in experiment [2] and in [4] were 98.3% (inactive) and 84.1% (inactive), respectively. In addition, the percent response of DMSO control in [3] is 100% (inactive). Further, the GFP response, % of DMSO in experiment [5] was 95.7% (inactive). In addition, the double positive events in experiment [6] was 62.1%. In addition, the vesicle binding response in [6] is 28.3% (inactive). Also, the inhibition is -2.53% (inactive) in experiment [7], 5.21% (inactive) in experiment [10] and 5% (inactive) in experiment [14]. The aptamer binding inhibition in experiment [8] was 0% (inactive). In addition, the response in [9] was -0.16% (inactive); in experiment [11], -1.45% (inactive). Moreover, the binding (% of control) in experiment [12] is 103% (inactive). For the same compound, the efflux inhibition (fraction of control) in [13] was 0.68 (active). Besides, in experiment [15], the differentiation response was 29.6% (inactive).
Take `COc1ccccc1C1C(C#N)=C(N)Oc2c1oc(CO)cc2=O` (stereo not given): the percent of DMSO control GFP in experiment [1] was 102% (inactive). The results for the GFP response vs DMSO in experiment [2] and in experiment [4] were 96.9% (inactive) and 103% (inactive), respectively. Also, the percent response of DMSO control in [3] was 111% (inactive). In experiment [5], the GFP response, % of DMSO is 107% (inactive). The compound also displayed a double positive events in experiment [6] of 52%. The vesicle binding response in [6] was 174% (inactive). Moreover, the inhibition was -11.4% (inactive) in experiment [7], -6.41% (inactive) in experiment [10] and 9% (inactive) in experiment [14]. Also, in experiment [16], the superoxide response (% of plate) was 103% (inactive). Besides, the aptamer binding inhibition in experiment [8] was 2% (inactive). Also, in experiment [11], the response is 2.3% (inactive). Besides, in [12], the binding (% of control) is 95.9% (inactive). The efflux inhibition (fraction of control) in experiment [13] was 0.03 (inactive). Also, the differentiation response in [15] is -11.5% (inactive).
For `Cc1ccc(CSCC(=O)NCCCN2CCOCC2)cc1`, the percent of DMSO control GFP in [1] was 100% (inactive). The results for the GFP response vs DMSO in experiment [2] and in experiment [4] were 96.2% (inactive) and 92.7% (inactive), respectively. Moreover, in [3], the percent response of DMSO control is 95.4% (inactive). In experiment [5], the GFP response, % of DMSO was 96.4% (inactive). Also, the double positive events in experiment [6] came out at 67.8%. The vesicle binding response in [6] was 243% (inactive). For the same compound, the figures for the inhibition in experiment [7], in experiment [10] and in [14] were -4.6% (inactive), -6.22% (inactive) and -6% (inactive), respectively. In [8], the aptamer binding inhibition was -4% (inactive). The response in [9] is -1.57% (inactive); in experiment [11] it was 1.78% (inactive). The binding (% of control) in experiment [12] is 104% (inactive). Further, the efflux inhibition (fraction of control) in [13] was 0.33 (inactive). Moreover, the differentiation response in experiment [15] was 3.18% (inactive).
On to `CN(C)CCCN1c2ccccc2CCc2ccc(Cl)cc21`, for which, in [1], the percent of DMSO control GFP is 100% (inactive). The GFP response vs DMSO in experiment [2] was 99.7% (inactive); in [4] it was 98% (inactive). The percent response of DMSO control in experiment [3] is 101% (inactive). In [5], the GFP response, % of DMSO is 97.1% (inactive). Moreover, in experiment [6], the double positive events came out at 65%. Also, the inhibition was 12.3% (inactive) in [7], -2% (inactive) in experiment [10] and 18% (inactive) in experiment [14]. For the same compound, the superoxide response (% of plate) in experiment [16] was 97.5% (inactive). In addition, in experiment [8], the aptamer binding inhibition is -3% (inactive). In addition, the response in experiment [9] is 38.7% (inactive); in experiment [11] it was -7.85% (inactive). Moreover, in [12], the binding (% of control) is 112% (inactive). For the same compound, the efflux inhibition (fraction of control) in [13] was 0.51 (active). The differentiation response in experiment [15] is -10.4% (inactive).
